Test results reported in PubChem BioAssay (NCATS).
Results filed as inconclusive are left out. Calls of active or inactive are those of the source. The call rests on the fitted dose curve; in most records, active means well fitted curve in either direction with a large enough effect (not every such curve was filed as active); inconclusive means small, poorly fitted or top-dose-only effect, or another doubt; inactive means flat fitted curve, though single readings scatter. Residues, ends and D or L forms follow the SMILES beside them.

assay: Stat Signaling Pathway (AID 446); conditions: ME-180 (cervical carcinoma) SIE beta-lactamase reporter, IL-6 stimulated, 5 h; at 7.69 µM (top of the series) unless noted;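 further: ME-180 cervical cancer cells given 40 pM IL-6 alongside compound; SIE-controlled beta-lactamase reporter measured as 460/530 nm FRET emission ratio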
Outline: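 Compound effects on IL-6-induced STAT reporter activity were measured in ME-180 cells. After overnight culture, cells were co-treated with 40 pM IL-6 for 5 hrs before beta-lactamase substrate loading at room temperature.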
On the % scale 0 is the no-effect control and ±100 the full control effect.

Question: Which activity, negative = inhibition does the source give for `C[C@@H](N1CCOCC1)[C@@](O)(c1ccccc1)c1ccccn1` here?
Answer: 4.17% (inactive)

Question: With `O=C(O)c1ccccc1C1c2ccccc2Oc2ccccc21` as the molecule, how does the activity, negative = inhibition read?
Answer: 0.279% (inactive)

Question: With `C[C@@H](CS(=O)(=O)Cc1ccccc1)C(N)=O` as the molecule, how does the activity, negative = inhibition read?
Answer: 3.43% (inactive)

Question: Which activity, negative = inhibition does the source give for `Nc1cccc2cc(S(=O)(=O)Nc3ccc(C(=O)O)cc3)ccc12` here?
Answer: -1.24% (inactive)

Question: For `Nc1c(OCC(=O)O)ccc2cc(S(=O)(=O)O)ccc12`, which activity, negative = inhibition is on record?
Answer: -10.7% (inactive)

Question: For `O=C(O)c1nn(-c2ccc(Cl)cc2)c2c1C(=O)c1ccccc1C2=O`, which activity, negative = inhibition is on record?
Answer: 2.2% (inactive)

Question: For `CN1CCCN(C)C1c1cc([N+](=O)[O-])ccc1O`, which activity, negative = inhibition is on record?
Answer: -0.988% (inactive)

Question: With `Cc1cc(Cl)ccc1OCC(=O)Nc1nc(N)nc(N)n1` as the molecule, how does the activity, negative = inhibition read?
Answer: -6.25% (inactive)

Question: With `CC(=O)N[C@H](Cc1ccc(O)cc1)C(=O)O` as the molecule, how does the activity, negative = inhibition read?
Answer: -0.609% (inactive)

Question: With `O=C(O)c1ccccc1C(=O)Nc1cc2c(cc1Br)-c1ccccc1C2=O` as the molecule, how does the activity, negative = inhibition read?
Answer: -5.27% (inactive)

Question: For `[O-][N+]1(CC[N+]2([O-])CCCCC2)CCCCC1`, which activity, negative = inhibition is on record?
Answer: -8.8% (inactive)

Question: Which activity, negative = inhibition does the source give for `COc1ccc([C@H](O)c2ccccn2)cc1` here?
Answer: 9.75% (inactive)

Question: With `O=c1[nH]cc(CS(=O)(=O)Cc2c[nH]c(=O)[nH]c2=O)c(=O)[nH]1` as the molecule, how does the activity, negative = inhibition read?
Answer: 0.704% (inactive)

Question: With `O=C(O)c1ccc(Nc2ccnc3cc(Cl)ccc23)cc1O` as the molecule, how does the activity, negative = inhibition read?
Answer: -9.48% (inactive)

Question: With `N#CC(CC(=O)O)=C(c1ccccc1)c1ccccc1` as the molecule, how does the activity, negative = inhibition read?
Answer: 1.35% (inactive)

Question: Which activity, negative = inhibition does the source give for `N[C@H]1[C@@H](C(=O)O)[C@H]2C=C[C@H]1C2` here?
Answer: 7.88% (inactive)

Question: Which activity, negative = inhibition does the source give for `N[C@H](CO)C(=O)NCC(=O)O` (HELM PEPTIDE1{[dS].G}$$$$V2.0) here?
Answer: 13.6% (inactive)
